According to PubChem BioAssay AID1508600 (Functional Genomics Laboratory (NCATS/FGL), 2020):
In all, about 53,000 sequences went through this assay and about 3,700 (7%) were called active. This is one part of a sample in which actives are shown more often than they occur.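 The calls were made as follows: active = gene knockdowns whose robust z-score for IL-1 alpha signal is at least 2 or at most -2, so actives lie on both sides; inactive = the rest.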

Experiment: Components of the Cytosolic LPS Sensing Pathway: Gene Identification via Genome-wide siRNA Screen;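 also: robust z of the log signal after scaling to non-targeting control siRNA wells of the plate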
Conditions: RAW264.7 macrophages, IL-1a HTRF, actives lie on both sides, screened at 100 nM (by protocol), cells primed 5 h with Pam3CSK4 first
How it was run: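 Cells (RAW264.7, 1×10^4 per well) were transfected with siRNA at 100 nM and cultured 48h at 37 degrees C. Pam3CSK4 was added for 5 hours; LipidA transfection followed for 24 hour. IL-1a was then measured by HTRF.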

z-score, inactive:
CGGUAGAAGGCUUAGGCAATT against Aox1 -0.922
GGUCCAUCAGGAAAAUCAATT against Obox6 0.0445
GGUAAAAUACUACCUGAGATT against Abca15 -0.0103
GGGUUUCUGUUUGAUUCCATT against Gria1 -0.747
GACGCAAGCAGCAUUUUAUTT against R3hdm4 -0.207
GGAGUACCUGUGGUGCAUUTT against Ahcy 0.213
GGGAUCAAUGGCUACCUGUTT against Slc7a10 -0.0112
GCAAUACUUAUCCAUUGCGTT against Msx3 -0.42
GGGUUGAUAGAAGUUUUUATT against Cpeb1 0.612
GAUCUGGUAUGUUUGUGACTT against Olfr1414 -1.14
GCCCAUAGUAUAAAAUACCTT against Dzip1 1.06
GCUCAAUUGUUCUUCUUUUTT against Olfr806 -1.13
GGGAAACAGAUGAAAGAGUTT against Relch 0.0344
GCACCAAAUUCACUAGAGUTT against Cd24a 0.83
GUAGUAACCAGAUCUUAUATT against Vmn1r29 0.496
GGACAAAGAGGCAAUGGGATT against Dnajb9 1.08
GGCUCUGGCAGAAAUGGAUTT against Pex26 -0.0204
GGAGUUCCUCAAGAAUUUUTT against Arpc4 -1.39
CCUGCAUUUACUCAACUUGTT against Snrpe -1.74
GCUCGCACAGAAGUUACAATT against Lrrc42 -0.486
GGUUUUCACCAUAUGCAGCTT against Zfp353-ps 0.267
GGAGAACUUAAAGCACAAUTT against Plxnb1 0.179
CCUCAACUCCCUGUCACACTT against Rnaseh2a 0.944
GCCCUUUCGCCUAUGGUUUTT against Tedc1 0.931
GGAAAGAGGAAUCAAGAAATT against Slc23a2 -1
GGAACCUUUCAGAAAUAUATT against Calhm5 -0.53

z-score, active:
GGUUAUUUUGGCUAUAAGATT against Traf3 -4
GACUUCGGACAAAUGGUGCTT against Lce1f 2.27
AUAUCAGACUGACAUAGCATT against Obox5 2.47
GGAAAUCAGAGAAUACUUCTT against Mfsd14b 2.04
